Source: ChEMBL document CHEMBL4888484, “Replenishing the malaria drug discovery pipeline: Screening and hit evaluation of the MMV Hit Generation Library 1 (HGL1) against asexual blood stage Plasmodium falciparum ,using a nano luciferase reporter read-out” (2022)
The campaign covered roughly 150,000 compounds. About 540 (0.36%) showed an effect of 50% or more. The list comes from a sample in which strong results are over-represented; it also holds similar structures and randomly drawn compounds.

Each compound was assayed on Plasmodium falciparum (assay: Primary screen in NF54 nanoGlo assay, in single point, at 2uM, 72h; a lower Z score goes with more inhibition). Conditions: timepoint 72 hour.
Type: functional, Erythrocyte

Structure (SMILES)	% Inhibition	Z score
COc1ccc(C2=CN(CC(=O)c3ccc(Cl)cc3)C3=CCCCCN23)cc1	37%	-3.83
CN(C)c1ccc([C@@H](CNC(=O)c2cccc(F)c2)c2c[nH]c3ccccc23)cc1	2%	-0.26
COc1cccc(S(=O)(=O)N2CCCN(Cc3ccncc3)[C@H](c3ccccc3)CC(=O)NCC2)c1	92%	-7.9
CN(C(=O)OC(C)(C)C)[C@H]1CCCN(C(=O)c2ccn(C)c(=O)c2)C1	3%	-0.37
Cc1cccn(CC(=O)NCC(=O)Nc2cccnc2)c1=O	-6%	0.7
COc1ccc(CC(=O)N2C3COCC2C3)nc1	33%	-3.69
Cc1cncc(C(=O)NC[C@@H](CO)Cc2ccc(Cl)cc2)c1	-7%	0.93
CCCC(=O)N1CCN(c2cc(-n3cnc(C)c3C)ncn2)CC1	-12%	1.96
Cc1nc(C(F)(F)F)c(CN(C)C[C@H]2CCOC2)s1	-8%	1.25
CCNC(=O)N1CCN(c2ccc(-c3noc(C(F)(F)F)n3)cn2)CC1	12%	-1.6
O=c1nc2n(nc1-c1ccccc1)C1(CCCCC1)Nc1ccccc1-2	-10%	1.25
COCCN1CC[C@H](CN(C)c2ccncn2)C1	1%	-0.2
Cc1nc(CC(=O)NC[C@H](O)COc2ccc(F)cc2)cs1	-3%	0.65
CC(=O)Nc1ccnc(Cc2ccccc2)n1	-8%	1.29
CCn1cc(-c2nc(-c3ccccc3C)no2)c(=O)c2cc(F)c(N3CCCCC3)cc21	51%	-3.9
Cc1c([C@H](C)NCc2cncnc2)oc2ccccc12	-15%	1.68
CCN(CC(=O)N1CCCNC(=O)[C@@H]1C)c1ccccc1	-10%	1.27
Cc1onc(-c2ccccc2Cl)c1C(=O)NCC1(c2ccc(F)cc2)CCOCC1	-13%	2.28
CCCc1c(C(=O)N2CCNc3ncccc32)cnn1C1CCCC1	-7%	1.14
Cn1c(-c2ccc(Br)cc2)cn2cc(-c3ccc(Cl)cc3)nc12	44%	0.7
O=S(=O)(CCCOc1ccccc1)NC[C@H]1CCCN1c1ccccc1	-13%	2.45
CCCN1C(=O)c2ccccc2N2C(=O)CC[C@@]12C(=O)Nc1ccccc1	88%	-14.36

Structure (SMILES)	% Inhibition	Z score
O=C(CCc1cccc(Cl)c1)N1CC[C@H](N2CCc3ccccc3C2)C1	-5%	0.72
O=C(CCc1cc2n(n1)CCN(Cc1ccc3ccccc3n1)C2)NCCO	-16%	2.81
CCC1([C@@](O)(C#CCN(Cc2ccccc2)C(C)(C)C)c2ccccc2)CCCC1	33%	-3.73
CC[C@@H](c1nc(-c2ccc(-n3nc(C)cc3N)cc2)no1)n1cccn1	-2%	0.32
CC1CCCC(C)N1S(=O)(=O)c1ccc(NC(=O)CCC(=O)c2ccc3c(c2)OCCO3)cc1 (centres undefined)	-4%	0.64
Cn1c(COc2ccccc2C(N)=O)nnc1-c1ccc(Cl)cc1	3%	-0.35
CN(Cc1cc(-c2ccccc2)n[nH]1)c1cc(C2CC(O)C2)nc(N)n1 (centres undefined)	7%	-1.1
CN(C)c1noc(CN2CCc3c(F)cc(F)cc3C2)n1	10%	-0.88
O=C(Nc1cc(N2CCCS2(=O)=O)ccc1O)c1cccc(Oc2cccc(C(F)(F)F)c2)c1	99%	-18.11
Nc1nc(-c2ccccc2)c2cc3c(nn12)C[C@H](c1ccc(F)cc1)CC3=O	57%	0.5
Cc1ncc2ncccc2c1Br	-4%	0.8
C[N+]1(CCCC(=O)c2ccc3c(c2)OCCO3)CCC(c2ccccc2)C1 (centres undefined)	73%	-8.3
CC(C)C(=O)N[C@@H](N1CCCCCC1)C(Cl)(Cl)Cl	-15%	2.02
O=C(Nc1nncs1)c1cccc(C(=O)Nc2nncs2)n1	77%	-14.68
COc1nccnc1NCC1(N(C)C)CCCCC1	2%	-0.41
CC(C)(C)OC(=O)N[C@@H]1CCCN(Cc2nc(-c3ccco3)no2)C1	-11%	1.1
Cc1cc(NC(=O)c2ccccn2)n(-c2nc3ccccc3o2)n1	89%	-10.15
C[C@H](Nc1ncc(C(F)(F)F)cc1Cl)C(N)=O	-10%	1.96
COc1ccc(CCc2nc(NC(=O)c3nc(C)sc3C)n[nH]2)cc1OC	71%	-9.67
O=C(N[C@@H](Cn1nccn1)c1ccccc1)c1ccncc1	-13%	1.97
Cn1c(CN2CCN(c3ccnc4ccccc34)CC2)cc(=O)n(C)c1=O	17%	-2.24
CCOc1cc(CNc2cc(C)ccc2C)cc(Br)c1OCC(=O)Nc1ccccc1	-2%	0.3

Structure (SMILES)	% Inhibition	Z score
O=C(NC1CC1C1CCCCC1)N1CCCN(C2CCOCC2)CC1 (centres undefined)	-16%	1.42
C/C=C(\C)C(=O)N1CCC(N2CCC(C(=O)N3CCCC3)CC2)CC1	-12%	1.74
Cc1ccc[n+](CC2OCc3ccccc3CO2)c1	5%	-0.68
CCc1nc2c(C(=O)N3CCOc4c(C)cc(C)cc43)ccnc2[nH]1	71%	-10.67
COC[C@H]1CCCCN1C(=O)c1ccnc(C2CCCC2)n1	7%	-1.03
O=C(c1ccc(-c2noc(C(F)(F)F)n2)cc1)N1CCC1	29%	-3.23
NC1CCC(C(=O)NCC2(c3ccccc3Cl)CCOCC2)C1 (centres undefined)	8%	-1.21
O=c1nc2n(nc1-c1ccc(F)cc1)C1(CCCC1)Nc1ccccc1-2	-9%	0.98
COc1ccc(-c2cc3n(n2)C[C@@](C)(C(=O)NCc2ccccc2OC)N(c2cccc(OC)c2)C3=O)cc1	51%	-8.04
NCc1cccc(C(=O)N2CCc3cc4ccc3[C@@H]2c2cccc(c2)OCCCNC(=O)c2cc(ccc2O)O4)c1	86%	-13.81
Cc1cc(N)n(-c2nc(-c3ccccc3)cc(=O)[nH]2)n1	35%	0.14
Cc1nn(-c2nc3ccccc3[nH]2)c2c1[C@@H](c1ccc(Cl)c(Cl)c1)CC(=O)N2	14%	-1.74
Cn1nc(-c2nc(-c3ccc(F)cc3)no2)c2c1CCN(C(=O)c1cccc(Cl)c1)C2	66%	-7.55
CC1CCN(c2nccnc2Oc2ccc(C(=O)NCc3ccco3)cc2)CC1	-1%	0.13
COc1ccc(-c2nn3c(N4CCN(C)CC4)cc(C)nc3c2C)cc1OC	-11%	2.19
CS(=O)(=O)CCc1ccc(N[C@H]2CCc3ccc(F)cc32)cc1	-8%	1.03
CCOc1ccc([C@@]2(O)CN3CCCCCC3=[N+]2c2ccc(C)cc2)cc1	1%	-0.19
CCNc1nc(C)cc(NCCNC(=O)c2cccc(Cl)c2)n1	23%	-3.44
Cc1ccc(C(=O)C[n+]2cc(-c3ccc(Br)cc3)n(C)c2N)cc1	38%	2.56
COc1cccc(CCn2ccnc2C(C)C)c1	-4%	0.93
CC(=O)[C@H](C)n1nc(C2CC2)ccc1=O	-17%	2.21
O=C(O)C[C@@H]1CN(C(=O)c2ccc3c(c2)OCO3)C[C@@H]1c1c[nH]nn1	-3%	0.47

Structure (SMILES)	% Inhibition	Z score
CCN1CC(=O)N[C@H]2CN(C(=O)c3cnn(CC)c3C)CC[C@@H]2OCc2cccc(c2)Oc2cc(OC(C)C)cc(c2)C1=O	-5%	0.73
CC(=O)Oc1ccc(N2C(=O)[C@@H]3[C@H](Cc4ccccc4)N[C@]4(C(=O)Nc5c4ccc(Cl)c5C)[C@@H]3C2=O)cc1	-4%	0.38
CCc1c(C(=O)N2CCC(c3ccnn3CCO)CC2)cnn1-c1cccc(Cl)c1	-3%	0.24
CC(C)c1ccc2ncnc(N[C@H]3CCc4[nH]cnc4C3)c2c1	96%	-17.94
COc1ccc(C)c2sc(N(CCCn3ccnc3)C(=O)Cc3ccc(F)cc3)nc12	78%	-7.85
CN(C)CC(O)COc1ccc(S(=O)(=O)c2ccc(OCC(O)CN(C)C)c(Cl)c2)cc1Cl (centres undefined)	54%	-6.62
Clc1cccc(-c2ccc(CNC3CCCCC3)o2)c1	-9%	1.31
COCCN1CC[C@H](c2ncnn2C2CCCCC2)C1	-7%	1.3
COc1cccc(C(=O)N2C[C@@H]3CC[C@H]2CN(Cc2c(C)noc2C)C3)c1	4%	-0.53
Cc1cc(C)c(CNC(=O)c2cnn(C)c2C)c(=O)[nH]1	-9%	1.13
O=C(NCC[C@H]1CCOC1)c1ccc(-c2ccc3cc[nH]c(=O)c3c2)cc1	-14%	1.37
CCCN1C(=O)c2ccccc2N2C(=O)CC[C@@]12C(=O)Nc1ccc(OC)cc1	88%	-16.69
Cc1cccc(S(=O)(=O)Nc2ccc3nc(NC(=O)c4ccccc4)sc3c2)c1	37%	-0.65
COc1ccccc1CNC(=O)c1cc(C)nc2c(-c3ccc(C)cc3)cccc12	12%	-1.38
CCOc1ccc(NC(=O)C2CCN(c3c(C(=O)N(CC)CC)cnc4snc(C)c34)CC2)cc1	5%	-0.93
CCc1nccc(CN2CCC[C@H](CS(C)(=O)=O)C2)n1	-20%	2.11
Cc1cc(CC(=O)N[C@@H](C)c2nc(-c3cccnc3)cs2)no1	-5%	0.5
O=C(Cn1nnc2ccccc21)N(Cc1cccnc1)C1(C(=O)Nc2ccc3c(c2)OCO3)CCCC1	5%	-0.59
COc1ccc(C(CO)CNC2[C@@H]3CCC[C@@H]3C2(C)C)cc1 (some centres undefined)	0%	-0.02
Cc1nccc(-c2cc(O)cc(CC[C@H]3CCCCN3)c2)n1	-12%	2.52
COc1ccccc1-n1c(=O)[nH]c2nc(NCc3cccnc3)ncc2c1=O	1%	-0.13
